Most compounds without a hit are left out; they make up all but 19% or so of the library.
HT1080NT lethal – kills 2HG-producing HT-1080-NT fibrosarcoma cells | HT-1080-NT fibrosarcoma viability, CellTiter-Glo ATP luminescence, 48 h | Potency, µM (highest dose often 46.1 µM), inactives show at the top dose activity, negative = less viability, hits mostly cytotoxic | 1.6% of 360,000 active | AID 686970;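 further: NT is the 2HG producing partner of a matched IDH1 knockdown line; 0% = DMSO-treated cells and -100% = media-only wells without cells; nearly all actives have a fitted effect of over 55% in size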
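Viability of the 2HG-overproducing fibrosarcoma line after 48 hours of compound exposure at 37 degrees C was determined by luminescence with CellTiter-Glo, and concentration-effect curves were then fitted and categorized.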
KB-3-1 tox – KB-3-1 parental cell cytotoxicity | KB-3-1 viability, CellTiter-Glo ATP luminescence, 72 h | Potency, µM (highest dose often 46.1 µM), most hits filed as cytotoxic | 1.4% of 400,000 active | AID 1347075; further: nearly all actives have a fitted effect of over 60% in size
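Parental KB-3-1 adenocarcinoma cells in phenol-red-free DMEM with 10% FBS were pin-treated with compounds at several concentrations, incubated 72 h at 37 °C, and viability read by CellTiter-Glo luminescence; concentration-effect curves were fitted after normalization.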
KB-V1 cytotox – KB-V1 MDR subline cytotoxicity; KB-V1 MDR cells viability, CellTiter-Glo, 72 h; Potency, µM (doses to about 46.1 µM), hits mostly cytotoxic; 3.4% of 400,000 active; further: nearly all actives have a fitted effect of over 60% in size
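qHTS viability screen in drug-selected KB-V1 MDR cells: 72 h compound treatment at 37 degrees C, ATP luminescence end point.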
TDP1 cell noCPT – qHTS for Inhibitors of human tyrosyl-DNA phosphodiesterase 1 (TDP1): qHTS in cells in absence of CPT; 15% of 420,000 active; AID 686978, 2013; DT40 Tdp1-/- hTDP1 cells, no CPT, ATP luminescence, 48 h; Potency, µM (doses to about 46.2 µM), for the others: at the top dose activity change, negative = growth inhibition, hits mostly inhibitors; further: nearly all actives have a fitted effect of over 55% in size
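Seeded 400 DT40-hTDP1 cells/well (vehicle DMSO, no 20 nM CPT); pinned compounds; ≥48 hr at 37 °C; CellTiter-Glo luminescence as viability measure.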
HT1080 IDH1KD tx – kills HT-1080 cells with IDH1 knockdown; Potency, µM (top dose mostly 46.1 µM), inactives show at the top dose activity, negative = toxicity, actives largely listed as cytotoxic; 2% of 360,000 active; HT-1080 IDH1 knockdown viability, ATP luminescence, 48 h;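 further: 0% = DMSO wells and -100% = cell-free medium wells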
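CellTiter-Glo luminescence after 48 h compound exposure at 37 degrees C of IDH1-knockdown HT-1080 cells in 5% FBS RPMI. %Activity scaled between DMSO wells and cell-free media wells, with curves fitted and assigned curve classes.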
DT40 TDP1 CPT – DT40-hTDP1 cell growth loss with CPT | Potency, µM (titrated, usually from 46.2 µM), for inactives: at the top dose activity change, negative = growth inhibition, actives largely listed as inhibitors | chicken DT40 Tdp1-/-;hTDP1 cells + 20 nM CPT, ATP luminescence, 48 h | 12% of 420,000 active; further: nearly all actives have a fitted effect of over 55% in size
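Cell growth measured by CellTiter-Glo luminescence after a minimum 48 h, 37 C compound exposure with 20 nM CPT in Tdp1-knockout DT40 cells stably expressing hTDP1, seeded 400/well; qHTS titration format.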
Starred values were filed as active, the others as inactive; i = inactive; ? = inconclusive; / = no result shown. The call rests on the fitted dose curve; in most records, active means well fitted curve in the direction sought with a large enough effect; inconclusive means small, poorly fitted or top-dose-only effect, or another doubt; inactive means no such curve, though single readings can be large; an effect the other way counts as inactive or inconclusive. Unless noted, on the % scale 0 is the no-effect control and ±100 the full control effect; potency means the concentration at half of the fitted maximal effect.

SMILES	HT1080NT lethal	KB-3-1 tox	KB-V1 cytotox	TDP1 cell noCPT	HT1080 IDH1KD tx	DT40 TDP1 CPT
O=C(CC(Sc1ccccc1)c1cccs1)c1ccco1 (stereo not drawn)	?	i	i	25.9µM*	?	18.4µM*
COc1ccc(NC(=O)CSc2nnnn2C2CCCC2)c(OC)c1	-10.1%	i	?	-2.0%	-2.6%	-0.9%
O=C1CCCC(=O)N1c1ccc(O)cc1	1.7%	i	i	5.2%	-1.7%	-7.2%
COc1ccc(NC(=O)N(Cc2cccnc2)Cc2ccccc2Cl)c(OC)c1	0.0%	i	i	?	-1.2%	18.4µM*
COc1ccc(-n2nnnc2C(c2cc3ccccc3o2)N2CCN(C/C=C/c3ccccc3)CC2)cc1 (stereo not drawn)	-16.0%	i	i	14.6µM*	-12.4%	23.1µM*
CN1CCN(C2=Cc3cc(Cl)ccc3Sc3cc(F)ccc32)CC1	?	?	18.4µM*	29.1µM*	?	?
COc1ccc(C(=O)N2CCC3(CCN(Cc4cc(C(F)(F)F)cc(C(F)(F)F)c4)CC3)CC2)cc1	/	/	/	?	/	23.1µM*
CN(C(=O)c1ccc(NC(=O)Cc2ccc(NC(=O)C3CCCN(S(=O)(=O)c4cccc([N+](=O)[O-])c4)C3)cc2)cc1)C1CCCC1 (stereo not drawn)	0.8%	i	i	-26.0%	0.5%	-14.3%
CCOC(=O)c1sc2ccccc2c1S(=O)(=O)NCc1ccc(F)cc1	/	i	i	3.7%	/	1.6%
Cc1ccc(S(=O)(=O)N2CCOCC2)cc1NC(=O)COC(=O)c1cccnc1Cl	0.4%	i	i	-5.6%	1.6%	2.2%
COc1ccccc1NC(=O)N1CCc2[nH]c3ccc(Cl)cc3c2C1	?	?	?	?	?	20.6µM*
CSc1nc(N)nc2c1ncn2CC(=O)NCc1ccc2c(c1)OCO2	-2.0%	i	i	8.2µM*	1.4%	16.4µM*
Cc1cccc(N2CCN(C(=O)CS(=O)(=O)Cc3nc(-c4ccccc4C)oc3C)CC2C)c1 (stereo not drawn)	/	?	i	?	/	14.6µM*
CCOC(=O)C1CCN(C(=O)c2ccc3c(=O)n4nc(Nc5ccccc5)sc4nc3c2)CC1	-5.1%	i	i	14.6µM*	-8.8%	20.6µM*
Cc1cc(OCC(=O)Nc2ccccc2N2CCOCC2)c(C(C)C)cc1Cl	-3.9%	?	?	14.6µM*	-21.8%	16.4µM*
COc1ccc(Cl)c(N2CCN(CCCNC(=O)Nc3ccc(C)cc3)CC2)c1	?	23.1µM*	i	?	?	?
C[C@]12c3[nH]c4ccc(Cl)cc4c3CCN1C(=O)[C@@H](CC(=O)NCc1ccco1)C[C@@H]2C(=O)N1CCOCC1	-0.2%	i	i	20.6µM*	-4.6%	18.4µM*
COC(=O)c1c(C)[nH]c(C(=O)NCc2ccco2)c1C	23.9%	i	i	-4.4%	30.0%	-8.6%
COc1ccccc1N1CCN(C(=O)c2cnc(N3CCOCC3)c3ccccc23)CC1	/	?	?	16.4µM*	/	?
CCn1c(SCC(=O)N2CCN(c3ccccc3)CC2)nc2c([nH]c3ccccc32)c1=O	-0.5%	?	i	8.2µM*	11.4%	14.6µM*
CC1CCc2c(sc3nc(-c4cc5cc(Br)ccc5oc4=O)[nH]c(=O)c23)C1 (stereo not drawn)	/	/	/	-18.4%	/	-14.9%
O=Cc1c(Sc2ccccc2)nc2ccccn2c1=O	?	14.6µM*	?	16.4µM*	?	?
CC(C)C(=O)N1CCC1(C)C(=O)NCc1ccc(F)cc1Cl (stereo not drawn)	-3.3%	i	i	-10.5%	3.4%	?
CCCCNC(=O)c1nc(C2CCN(S(=O)(=O)c3ccc(Cl)cc3)CC2)oc1-c1ccccc1	14.0%	i	?	7.31µM*	11.7%	7.31µM*
Cc1cc(S(=O)(=O)Nc2cc3c(cc2N2CCOCC2)n(C)c(=O)n3C)ccc1F	/	i	i	9.2µM*	/	23.1µM*
SMILES	HT1080NT lethal	KB-3-1 tox	KB-V1 cytotox	TDP1 cell noCPT	HT1080 IDH1KD tx	DT40 TDP1 CPT
CCc1nnc(N/N=C/c2cc(Br)c(O)cc2O)n1N	?	?	i	?	?	4.11µM*
CCN(CC)S(=O)(=O)c1ccc(N2CCCCC2)c(C(=O)Nc2ccccc2N2CCOCC2)c1	15.5%	?	?	9.2µM*	4.2%	10.3µM*
COc1ccc(C2SCC(=O)N2CCc2ccc(OC)c(OC)c2)cc1 (stereo not drawn)	?	?	?	5.17µM*	18.4µM*	7.31µM*
CCNC(=S)NNC(=O)c1csc(C(C)C)c1	-0.6%	?	20.6µM*	-16.2%	3.1%	-1.0%
COc1ccc(CCNC(=O)/C=C/c2ccc(OC)c(S(=O)(=O)N3CCOCC3)c2)cc1	1.9%	i	i	5.8µM*	-2.0%	?
COc1ccc(-c2nc3cnc(N(C)C)nc3n(C3CC3)c2=O)cc1	/	/	/	-16.5%	/	-0.4%
Cc1ccc(-c2cn3nc(-c4ccccc4)c(-c4ccccc4)nc3n2)cc1	5.6%	i	i	?	-1.9%	?
CCNc1ncc2nc(-c3cn(C)c4ccccc34)c(=O)n(C[C@H]3CCCO3)c2n1	/	/	/	-3.1%	/	4.8%
COC1(C(F)(F)F)NC(=O)N(c2ccc(F)cc2)C1=O (stereo not drawn)	/	i	i	-5.9%	/	13.8%
c1ccc(OCCNc2ccn3nc(-c4ccccc4)cc3n2)cc1	-7.5%	i	i	?	-3.8%	?
CC(=O)Nc1ccc(NC(=O)c2nc(SCc3ccccc3C)ncc2Cl)cc1	/	i	i	-9.3%	/	-29.1%
CC(=O)N1C[C@H]2CON(C)[C@H]2C[C@H]1c1cccc(N2CCOCC2)c1	-7.9%	i	i	?	-24.8%	-2.1%
COc1ccc(CNC(=O)c2ccc(-c3nc(CSc4ccccc4)c(C)o3)cc2)cc1OC	/	i	i	-20.2%	/	-19.7%
COc1ccccc1N1CCN(c2ccnc3cc(Cl)ccc23)CC1	3.66µM*	6.51µM*	?	4.61µM*	7.31µM*	2.59µM*
Cc1nnc(N2CCN(c3ccccc3F)CC2)c2c1nnn2Cc1ccc(F)cc1	/	i	?	?	/	?
Clc1nc(CN2CCCCC2)nc2sc3c(c12)CCCC3	-17.9%	i	i	10.3µM*	-5.9%	?
COc1ccc(Cc2nc(-c3ccccc3)no2)cc1	12.5%	i	i	-16.3%	7.9%	-11.8%

Screening data from PubChem.
